{"source": "the supplement of paper PMC8975748", "note": "Counter-ions that a name gives are not always drawn."}
{"system": "Saccharomyces cerevisiae BY4741 SeMeCo community", "experiment": "z-score of subpopulation abundance vs DMSO median, subpopulation auxotrophic for U; higher = larger share of this subpopulation than in DMSO controls", "settings": "10 µM; 24 h; SM minimal medium; subpopulation (auxotrophy): U", "procedure": "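Fluorescent four-plasmid SeMeCo (self-establishing metabolically cooperating S. cerevisiae BY4741 community; plasmids pH-mRuby2, pL-mWasabi, pU-eCFP, pM-TagRFP657) was grown 24 h in minimal SM medium with each Selleck FDA-approved drug at 10 µM in 384-well plates. Cells were fixed and imaged by high-content confocal microscopy. For each auxotrophic subpopulation (and the prototroph), a z-score gives the deviation from the DMSO vehicle-control population median.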"}
{"smiles": "C[C@@H]1CC[C@H]2[C@@H](C)C(=O)O[C@@H]3O[C@@]4(C)CC[C@@H]1[C@]32OO4", "note": "[Artemisinin]", "z-score of subpopulation abundance": 0.61}
{"smiles": "CC[C@H]1[C@@H]2C[C@H]3[C@@H]4N(C)c5ccccc5[C@]45C[C@@H]([C@@H]2[C@H]5O)N3[C@@H]1O", "note": "[Ajmaline]", "z-score of subpopulation abundance": 0.29}
{"smiles": "CC(NC(C)(C)C)C(=O)c1cccc(Cl)c1", "note": "(stereo not given) [Amfebutamone (Bupropion) HCl]", "z-score of subpopulation abundance": 0.11}
{"smiles": "CN1[C@@H]2C[C@@H](OC(=O)[C@H](CO)c3ccccc3)C[C@H]1[C@@H]1O[C@@H]12", "note": "[Scopolamine HBr trihydrate]", "z-score of subpopulation abundance": 0.18}
{"smiles": "CN(C)C(=O)Oc1cccc([N+](C)(C)C)c1", "note": "[Neostigmine Bromide]", "z-score of subpopulation abundance": -0.26}
{"smiles": "Cc1cc(O)ccc1Cl", "note": "[Chlorocresol]", "z-score of subpopulation abundance": -0.59}
{"smiles": "C=CC[C@]1(O)CC[C@H]2[C@@H]3CCC4=CC(=O)CCC4=C3C=C[C@@]21C", "note": "[Altrenogest]", "z-score of subpopulation abundance": -1.52}
{"smiles": "CC[C@H]1CN2CC[C@]3(C(=O)Nc4ccccc43)[C@@H]2C[C@@H]1/C(=C\\OC)C(=O)OC", "note": "[Rhynchophylline]", "z-score of subpopulation abundance": 0.63}
{"smiles": "CC(C)(O)C(Cl)(Cl)Cl", "note": "[Chlorobutanol]", "z-score of subpopulation abundance": 0.13}
{"smiles": "CCN(C)C(=O)Oc1cccc([C@H](C)N(C)C)c1", "note": "[Rivastigmine]", "z-score of subpopulation abundance": -0.07}
{"smiles": "CCN1CC2(OC(=O)c3ccccc3NC(C)=O)CCC(OC)C34C1C(CC23)C1(O)CC(OC)C2CC4C1(O)C2OC", "note": "(stereo not given) [Lappaconitine]", "z-score of subpopulation abundance": -0.25}
{"smiles": "Cn1cc(C2=C(c3cn(C4CCN(Cc5ccccn5)CC4)c4ccccc34)C(=O)NC2=O)c2ccccc21", "z-score of subpopulation abundance": 1.48}
{"smiles": "C[C@H]1O[C@H](O[C@H]2[C@H](O)[C@@H](O)[C@@H](O)[C@H](O)[C@@H]2O)[C@@H](N)C[C@@H]1NC(=N)C(=O)O", "note": "[Kasugamycin hydrochloride]", "z-score of subpopulation abundance": -0.23}
{"smiles": "CN[C@@H]1[C@@H](O)[C@@H](O[C@@H]2[C@@H](O)[C@H](O[C@H]3O[C@H]([C@@H](C)O)[C@@H](O)[C@H](O)[C@H]3N)[C@@H](N)C[C@H]2N)OC[C@]1(C)O", "note": "[Geneticin (G418 Sulfate)]", "z-score of subpopulation abundance": -0.18}
{"smiles": "O=C(O[C@H]1C[N+]2(CCCOc3ccccc3)CCC1CC2)C(O)(c1cccs1)c1cccs1", "note": "[Aclidinium Bromide]", "z-score of subpopulation abundance": 0.94}
{"smiles": "C[N+]1(C)[C@@H]2C[C@@H](OC(=O)[C@H](CO)c3ccccc3)C[C@H]1[C@@H]1O[C@@H]12", "note": "[Methscopolamine]", "z-score of subpopulation abundance": 0.61}
{"smiles": "CCCCCCCCCCCCCCCC[n+]1ccccc1", "note": "[Cetylpyridinium Chloride]", "z-score of subpopulation abundance": 1.27}
{"smiles": "CN1[C@@H]2CC[C@H]1C[C@@H](OC(=O)[C@H](CO)c1ccccc1)C2", "note": "[Hyoscyamine]", "z-score of subpopulation abundance": 0.23}
{"smiles": "CN(C)[C@@H]1C(=O)C(C(N)=O)=C(O)[C@@]2(O)C(=O)C3=C(O)c4c(O)cccc4[C@@](C)(O)[C@H]3[C@H](O)[C@@H]12", "note": "[Oxytetracycline Dihydrate]", "z-score of subpopulation abundance": 0.11}
{"smiles": "C=C[C@H]1CN2CC[C@H]1C[C@H]2[C@H](O)c1ccnc2ccccc12", "note": "[Cinchonidine]", "z-score of subpopulation abundance": 0.59}
{"smiles": "C#C[C@]1(O)C=C[C@H]2[C@@H]3CCC4=CC(=O)CC[C@@H]4[C@H]3CC[C@@]21CC", "note": "[Gestodene]", "z-score of subpopulation abundance": -0.99}
{"smiles": "C=CN1CCCC1=O.II", "note": "[Povidone iodine]", "z-score of subpopulation abundance": 0.2}
{"smiles": "CC1(C)SC2C(N)C(=O)N2C1C(=O)O", "note": "(stereo not given) [6-Aminopenicillanic acid]", "z-score of subpopulation abundance": 0.1}
{"smiles": "NC(=O)CN1CCCC1=O", "note": "[Piracetam]", "z-score of subpopulation abundance": -0.08}
{"smiles": "COC(=O)C1=CCCN(C)C1", "note": "[Arecoline HBr]", "z-score of subpopulation abundance": -0.09}
{"smiles": "N[C@@H]1C[C@H]1c1ccccc1", "note": "[Tranylcypromine (2-PCPA) HCl]", "z-score of subpopulation abundance": -0.01}
{"smiles": "C[C@@H]1O[C@@H](O[C@H]2C[C@@H](O)[C@]3(CO)[C@H]4[C@H](O)C[C@]5(C)[C@@H](C6=CC(=O)OC6)CC[C@]5(O)[C@@H]4CC[C@]3(O)C2)[C@H](O)[C@H](O)[C@H]1O", "note": "[Ouabain]", "z-score of subpopulation abundance": 0.18}
{"smiles": "Oc1cc(Cl)ccc1Oc1ccc(Cl)cc1Cl", "note": "[Triclosan]", "z-score of subpopulation abundance": -0.09}
{"smiles": "CC(C)=CCOc1c2occc2cc2ccc(=O)oc12", "note": "[Imperatorin]", "z-score of subpopulation abundance": 0.23}
{"smiles": "NCCc1c[nH]c2ccc(O)cc12", "note": "[Serotonin HCl]", "z-score of subpopulation abundance": 0.33}
{"smiles": "CC(C)N(CCC(C(N)=O)(c1ccccc1)c1ccccn1)C(C)C", "note": "(stereo not given) [Disopyramide]", "z-score of subpopulation abundance": -1.21}
{"smiles": "CCN(C)C(=O)Oc1cccc([C@H](C)N(C)C)c1", "note": "[Rivastigmine Tartrate]", "z-score of subpopulation abundance": -0.19}
{"smiles": "Nc1ccncc1", "note": "[4-Aminopyridine]", "z-score of subpopulation abundance": -0.8}
{"smiles": "CCCN1C[C@H](CSC)C[C@@H]2c3cccc4[nH]cc(c34)C[C@H]21", "note": "[Pergolide Mesylate]", "z-score of subpopulation abundance": -0.62}
{"smiles": "C=CCN1C[C@H](C(=O)N(CCCN(C)C)C(=O)NCC)C[C@@H]2c3cccc4[nH]cc(c34)C[C@H]21", "note": "[Cabergoline]", "z-score of subpopulation abundance": 1.05}
{"smiles": "CN1[C@@H]2CC[C@H]1C[C@@H](OC(=O)C(CO)c1ccccc1)C2", "note": "(stereo not given in full) [Atropine sulfate monohydrate]", "z-score of subpopulation abundance": 0.96}
{"smiles": "CN(C)[C@@H]1C(=O)C(C(N)=O)=C(O)[C@@]2(O)C(=O)C3=C(O)c4c(O)ccc(Cl)c4[C@@](C)(O)[C@H]3C[C@@H]12", "note": "[Chlortetracycline HCl]", "z-score of subpopulation abundance": 0.25}
{"smiles": "O=c1cccc2n1C[C@@H]1CNC[C@H]2C1", "note": "[Cytisine]", "z-score of subpopulation abundance": -0.25}
{"smiles": "COc1ccc2[nH]cc(CCN)c2c1", "note": "[5-Methoxytryptamine]", "z-score of subpopulation abundance": 1.12}
{"smiles": "C[CH2][Hg][S]c1ccccc1C(=O)[O-].[Na+]", "note": "[Thimerosal]", "z-score of subpopulation abundance": -3.69}
